Data: the supplement of paper PMC10849652
Targets with a hit are over-represented here; the source holds about 7,900 in all. About 0.6% of all pairs of compound and target were hits.

Columns and labels:
Test in all cases: log2 fold change, soluble protein after heating vs DMSO (PISA); higher = thermal stabilisation; K562 cells, 10 uM, 30 min; active = over 0.2 and 3.5 SD of the protein, either way, in both replicates (recomputed)
[1] = compound: Cc1ccc(NC(=O)c2ccc(CN3CC[C@H](N(C)C)C3)c(C(F)(F)F)c2)cc1Nc1nccc(-c2cncnc2)n1 [bafetinib]
In short: (§1)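 Thermal stability values are relative to control samples and come from duplicates. They are expressed as log2 fold changes. For measurement, K562 cells (2×10^6 cells/mL) received 10 μM compound for 30 min, and aliquots were heated for 3 min over 48°C-58°C, pooled, and extracted at 4°C in PBS with 0.5% NP-40. Soluble protein, the supernatant after 21,000xg for 90 min, was quantified by TMTpro 16plex LC-MS/MS with equalised channel sums.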

[2] = compound: Cc1cccc(CC(=O)N2CCc3c2ccc(-c2cn(C)c4ncnc(N)c24)c3F)n1
In short: as §1

[3] = compound: Cc1cn(-c2cc(NC(=O)c3ccc(C)c(Nc4nccc(-c5cccnc5)n4)c3)cc(C(F)(F)F)c2)cn1 [nilotinib]
In short: as §1

[4] = compound: Cc1nc(Nc2n[nH]c3c2CN(C(=O)N[C@H](CN(C)C)c2ccccc2)C3(C)C)c2sccc2n1
In short: as §1

[5] = compound: Cc1nc(Nc2ncc(C(=O)Nc3c(C)cccc3Cl)s2)cc(N2CCN(CCO)CC2)n1 [dasatinib]
In short: as §1

[6] = compound: Cc1ncc(-c2ccnc(Nc3ccc(S(C)(=O)=O)cc3)n2)n1C(C)C
In short: as §1

[7] = compound: Cn1cc(-c2ccc3c(c2)CCN3C(=O)Cc2cccc(C(F)(F)F)c2)c2c(N)ncnc21
In short: as §1

[8] = compound: Cn1cc(-c2ccc3nnc(C(F)(F)c4ccc5ncccc5c4)n3n2)cn1
In short: as §1

[9] = compound: Cn1cncc1[C@@](N)(c1ccc(Cl)cc1)c1ccc2c(c1)c(-c1cccc(Cl)c1)cc(=O)n2C [tipifarnib]
In short: as §1

[10] = compound: FC(F)(F)c1ccc(/C=C/c2nc(COc3ccc(CCCCn4ccnn4)cc3)co2)cc1 [mubritinib]
In short: as §1

[11] = compound: NC(=O)Nc1cc(-c2cccc(F)c2)sc1C(=O)N[C@H]1CCCNC1
In short: as §1

[12] = compound: NC(=O)c1cnc(N[C@@H]2CCCC[C@@H]2N)nc1Nc1cccc(-n2nccn2)c1
In short: as §1

[13] = compound: NC1(c2ccc(-c3nc4ccn5c(=O)[nH]nc5c4cc3-c3ccccc3)cc2)CCC1
In short: as §1

[14] = compound: NCC(=O)Nc1ccc(-n2nc(C(F)(F)F)cc2-c2ccc3c(ccc4ccccc43)c2)cc1
In short: as §1

[15] = compound: Nc1ccccc1NC(=O)c1ccc(CNC(=O)OCc2cccnc2)cc1 [entinostat]
In short: as §1

[16] = compound: O=C(CCCCCCC(=O)Nc1ccccc1)NO [vorinostat]
In short: as §1

[17] = compound: O=C(CCCCCCNC(=O)c1cnc(N(c2ccccc2)c2ccccc2Cl)nc1)NO [citarinostat]
In short: as §1

[18] = compound: O=C(O)c1ccc2c(c1)nc(Nc1cccc(Cl)c1)c1ccncc12 [silmitasertib]
In short: as §1

[19] = compound: O=C1NC(=O)C(c2cnc3ccccn23)=C1c1cn2c3c(cc(F)cc13)CN(C(=O)N1CCCCC1)CC2
In short: as §1

[20] = compound: c1cc(OCCN2CCCCC2)cc(-c2n[nH]c3ccc(-c4nnc[nH]4)cc23)c1
In short: as §1

Measured: log2 fold change

SLC19A1 (UniProt P41440)
inactive: [1] 0.11 | [2] 0.039 | [3] 0.01 | [4] 0.012 | [5] 0.024 | [6] 0.026 | [7] 0.103 | [8] -0.026 | [9] 0.051 | [10] 0.074 | [11] 0.1 | [12] 0.157 | [13] 0.036 | [14] 0.007 | [15] -0.017 | [16] 0.057 | [17] 0.02 | [18] -0.013 | [19] 0.207 | [20] -0.033

RUNX1 isoform 8 (UniProt Q01196)
Sequence of UniProt Q01196 (Q01196 whole entry, looked up): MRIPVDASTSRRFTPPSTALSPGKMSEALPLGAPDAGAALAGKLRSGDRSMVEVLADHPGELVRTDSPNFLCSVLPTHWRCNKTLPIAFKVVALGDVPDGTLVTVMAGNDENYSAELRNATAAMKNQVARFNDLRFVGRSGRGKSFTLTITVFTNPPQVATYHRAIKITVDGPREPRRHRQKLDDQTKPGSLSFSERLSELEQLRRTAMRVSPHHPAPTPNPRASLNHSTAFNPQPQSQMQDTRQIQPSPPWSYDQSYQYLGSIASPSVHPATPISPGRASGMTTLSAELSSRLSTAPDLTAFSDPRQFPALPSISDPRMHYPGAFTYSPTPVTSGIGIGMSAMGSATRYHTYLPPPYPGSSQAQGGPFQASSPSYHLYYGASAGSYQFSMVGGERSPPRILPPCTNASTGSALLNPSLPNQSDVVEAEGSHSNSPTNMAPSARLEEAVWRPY
inactive: [1] -0.149 | [2] -0.224 | [3] -0.07 | [4] -0.281 | [5] -0.082 | [6] -0.209 | [8] -0.104 | [9] 0.001 | [10] 0.01 | [11] -0.027 | [12] 0.03 | [13] -0.092 | [14] 0.187 | [15] -0.16 | [16] 0.321 | [17] -0.249 | [18] 0.119 | [19] 0.082 | [20] 0.051

RPS19 (UniProt P39019)
inactive: [1] 0.242 | [2] -0.026 | [3] 0.046 | [4] 0.181 | [5] 0.083 | [6] -0.021 | [7] -0.11 | [8] -0.068 | [9] 0.055 | [10] -0.037 | [11] -0.008 | [12] 0.075 | [13] 0.186 | [14] 0.079 | [15] -0.06 | [16] -0.007 | [17] -0.059 | [18] -0.014 | [19] 0.051 | [20] -0.107

SLC1A3 (UniProt P43003)
Sequence of UniProt P43003 (P43003 whole entry, looked up): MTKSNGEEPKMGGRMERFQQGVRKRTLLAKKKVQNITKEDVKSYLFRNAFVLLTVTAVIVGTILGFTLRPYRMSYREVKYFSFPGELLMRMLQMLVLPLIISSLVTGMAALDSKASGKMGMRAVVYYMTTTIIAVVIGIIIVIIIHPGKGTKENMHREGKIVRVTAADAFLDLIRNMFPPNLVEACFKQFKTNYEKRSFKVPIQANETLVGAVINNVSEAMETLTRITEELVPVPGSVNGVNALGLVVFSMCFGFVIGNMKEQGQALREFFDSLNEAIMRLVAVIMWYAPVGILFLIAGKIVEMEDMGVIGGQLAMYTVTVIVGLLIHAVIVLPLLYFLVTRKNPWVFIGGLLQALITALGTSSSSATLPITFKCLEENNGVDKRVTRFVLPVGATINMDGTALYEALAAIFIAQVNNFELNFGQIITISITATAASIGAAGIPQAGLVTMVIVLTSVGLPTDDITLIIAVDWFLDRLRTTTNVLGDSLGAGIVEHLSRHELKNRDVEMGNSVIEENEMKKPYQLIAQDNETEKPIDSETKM
inactive: [1] -0.051 | [2] 0.013 | [3] 0.131 | [4] -0.063 | [5] -0.203 | [6] -0.077 | [7] 0.133 | [8] -0.009 | [9] 0.054 | [10] 0.096 | [12] 0.237 | [13] 0.103 | [14] -0.055 | [16] 0.143 | [17] -0.096 | [18] -0.021 | [19] -0.18 | [20] -0.182

SDCBP isoform 2 (UniProt O00560)
inactive: [1] -0.298 | [2] -0.066 | [3] 0.108 | [4] -0.219 | [5] -0.083 | [6] -0.205 | [8] -0.085 | [9] 0.109 | [10] 0.033 | [11] -0.038 | [13] -0.286 | [15] 0.004 | [16] -0.01 | [17] 0.024 | [18] 0.124 | [19] -0.041 | [20] 0.097

SCAMP2 (UniProt O15127)
inactive: [1] -0.113 | [2] -0.125 | [3] 0.084 | [4] -0.107 | [5] -0.027 | [6] 0.058 | [7] 0.11 | [8] 0.062 | [9] -0.061 | [10] 0.046 | [11] -0.007 | [12] 0.168 | [13] 0.001 | [14] 0.029 | [15] -0.001 | [16] -0.027 | [17] 0.189 | [18] -0.002 | [19] 0.109 | [20] -0.065

SHROOM2 (UniProt Q13796)
inactive: [1] -0.091 | [2] -0.02 | [3] 0.082 | [4] 0.011 | [5] 0.166 | [6] -0.043 | [7] 0.163 | [9] -0.022 | [10] 0.258 | [11] 0.024 | [12] -0.09 | [13] 0.275 | [14] 0.006 | [15] -0.037 | [16] 0.068 | [17] 0.057 | [18] -0.141 | [19] -0.088 | [20] 0.057

SCAF11 (UniProt Q99590)
inactive: [1] 0.173 | [2] -0.144 | [3] 0.078 | [4] -0.007 | [5] 0.144 | [6] 0.379 | [7] -0.05 | [8] -0.03 | [9] 0.067 | [10] 0.052 | [11] 0.019 | [12] 0.073 | [13] 0.129 | [14] -0.003 | [15] -0.054 | [16] 0.12 | [17] -0.13 | [18] -0.038 | [19] 0.147 | [20] -0.29

RBBP6 (UniProt Q7Z6E9)
Sequence of UniProt Q7Z6E9 (Q7Z6E9 whole entry, looked up): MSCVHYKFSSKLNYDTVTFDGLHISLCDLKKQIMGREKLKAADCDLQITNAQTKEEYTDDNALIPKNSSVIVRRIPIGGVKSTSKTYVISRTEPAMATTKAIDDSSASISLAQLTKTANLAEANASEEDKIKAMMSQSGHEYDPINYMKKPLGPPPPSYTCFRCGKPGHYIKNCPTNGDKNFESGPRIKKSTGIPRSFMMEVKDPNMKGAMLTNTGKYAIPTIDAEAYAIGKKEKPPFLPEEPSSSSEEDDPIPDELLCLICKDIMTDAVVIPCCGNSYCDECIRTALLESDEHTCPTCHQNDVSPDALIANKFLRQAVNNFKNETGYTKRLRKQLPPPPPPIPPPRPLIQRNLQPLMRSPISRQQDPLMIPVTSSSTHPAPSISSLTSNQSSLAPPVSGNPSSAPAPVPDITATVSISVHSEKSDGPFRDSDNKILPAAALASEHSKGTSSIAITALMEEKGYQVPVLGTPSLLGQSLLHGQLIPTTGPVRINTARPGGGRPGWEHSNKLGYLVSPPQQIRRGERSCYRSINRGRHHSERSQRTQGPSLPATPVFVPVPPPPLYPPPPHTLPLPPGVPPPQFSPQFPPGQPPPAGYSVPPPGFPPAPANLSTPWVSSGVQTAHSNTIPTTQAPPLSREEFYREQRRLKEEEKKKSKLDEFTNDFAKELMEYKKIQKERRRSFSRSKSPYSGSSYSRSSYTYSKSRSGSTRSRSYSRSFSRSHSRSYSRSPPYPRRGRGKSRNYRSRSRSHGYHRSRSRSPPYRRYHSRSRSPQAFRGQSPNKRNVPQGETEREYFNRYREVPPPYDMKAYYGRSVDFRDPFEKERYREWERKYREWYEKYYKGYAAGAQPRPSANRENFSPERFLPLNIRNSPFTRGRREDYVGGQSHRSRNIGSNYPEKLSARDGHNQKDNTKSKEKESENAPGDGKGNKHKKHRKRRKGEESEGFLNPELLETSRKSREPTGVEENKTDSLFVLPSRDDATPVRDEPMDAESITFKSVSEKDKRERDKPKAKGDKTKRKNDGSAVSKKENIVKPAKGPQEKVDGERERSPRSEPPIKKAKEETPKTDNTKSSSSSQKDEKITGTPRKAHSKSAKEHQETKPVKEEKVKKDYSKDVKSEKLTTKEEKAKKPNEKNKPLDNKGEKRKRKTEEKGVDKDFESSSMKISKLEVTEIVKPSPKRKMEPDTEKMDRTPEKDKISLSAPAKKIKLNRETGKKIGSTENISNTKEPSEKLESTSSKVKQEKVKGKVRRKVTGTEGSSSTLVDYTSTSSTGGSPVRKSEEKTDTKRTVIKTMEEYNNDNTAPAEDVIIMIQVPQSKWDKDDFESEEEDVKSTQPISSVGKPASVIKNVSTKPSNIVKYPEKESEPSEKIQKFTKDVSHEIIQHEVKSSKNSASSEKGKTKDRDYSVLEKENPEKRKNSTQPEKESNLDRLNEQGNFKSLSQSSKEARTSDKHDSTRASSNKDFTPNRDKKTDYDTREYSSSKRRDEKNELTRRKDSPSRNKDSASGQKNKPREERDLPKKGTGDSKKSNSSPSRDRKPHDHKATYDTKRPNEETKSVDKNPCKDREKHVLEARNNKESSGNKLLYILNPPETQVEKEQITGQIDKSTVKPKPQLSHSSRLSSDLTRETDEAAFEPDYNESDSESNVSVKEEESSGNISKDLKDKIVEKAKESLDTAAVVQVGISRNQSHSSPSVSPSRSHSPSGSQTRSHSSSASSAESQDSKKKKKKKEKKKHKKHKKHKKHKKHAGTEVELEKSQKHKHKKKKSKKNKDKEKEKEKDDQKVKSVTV
inactive: [1] -0.018 | [2] -0.004 | [3] 0 | [4] -0.031 | [6] -0.003 | [7] 0.003 | [8] -0.01 | [9] -0.058 | [10] -0.171 | [11] 0.028 | [12] -0.107 | [13] 0.089 | [14] -0.017 | [15] -0.011 | [16] 0.081 | [17] 0.099 | [18] 0.207 | [19] 0.112 | [20] -0.013

ROCK1 (UniProt Q13464)
Sequence of UniProt Q13464 (Q13464 whole entry, looked up): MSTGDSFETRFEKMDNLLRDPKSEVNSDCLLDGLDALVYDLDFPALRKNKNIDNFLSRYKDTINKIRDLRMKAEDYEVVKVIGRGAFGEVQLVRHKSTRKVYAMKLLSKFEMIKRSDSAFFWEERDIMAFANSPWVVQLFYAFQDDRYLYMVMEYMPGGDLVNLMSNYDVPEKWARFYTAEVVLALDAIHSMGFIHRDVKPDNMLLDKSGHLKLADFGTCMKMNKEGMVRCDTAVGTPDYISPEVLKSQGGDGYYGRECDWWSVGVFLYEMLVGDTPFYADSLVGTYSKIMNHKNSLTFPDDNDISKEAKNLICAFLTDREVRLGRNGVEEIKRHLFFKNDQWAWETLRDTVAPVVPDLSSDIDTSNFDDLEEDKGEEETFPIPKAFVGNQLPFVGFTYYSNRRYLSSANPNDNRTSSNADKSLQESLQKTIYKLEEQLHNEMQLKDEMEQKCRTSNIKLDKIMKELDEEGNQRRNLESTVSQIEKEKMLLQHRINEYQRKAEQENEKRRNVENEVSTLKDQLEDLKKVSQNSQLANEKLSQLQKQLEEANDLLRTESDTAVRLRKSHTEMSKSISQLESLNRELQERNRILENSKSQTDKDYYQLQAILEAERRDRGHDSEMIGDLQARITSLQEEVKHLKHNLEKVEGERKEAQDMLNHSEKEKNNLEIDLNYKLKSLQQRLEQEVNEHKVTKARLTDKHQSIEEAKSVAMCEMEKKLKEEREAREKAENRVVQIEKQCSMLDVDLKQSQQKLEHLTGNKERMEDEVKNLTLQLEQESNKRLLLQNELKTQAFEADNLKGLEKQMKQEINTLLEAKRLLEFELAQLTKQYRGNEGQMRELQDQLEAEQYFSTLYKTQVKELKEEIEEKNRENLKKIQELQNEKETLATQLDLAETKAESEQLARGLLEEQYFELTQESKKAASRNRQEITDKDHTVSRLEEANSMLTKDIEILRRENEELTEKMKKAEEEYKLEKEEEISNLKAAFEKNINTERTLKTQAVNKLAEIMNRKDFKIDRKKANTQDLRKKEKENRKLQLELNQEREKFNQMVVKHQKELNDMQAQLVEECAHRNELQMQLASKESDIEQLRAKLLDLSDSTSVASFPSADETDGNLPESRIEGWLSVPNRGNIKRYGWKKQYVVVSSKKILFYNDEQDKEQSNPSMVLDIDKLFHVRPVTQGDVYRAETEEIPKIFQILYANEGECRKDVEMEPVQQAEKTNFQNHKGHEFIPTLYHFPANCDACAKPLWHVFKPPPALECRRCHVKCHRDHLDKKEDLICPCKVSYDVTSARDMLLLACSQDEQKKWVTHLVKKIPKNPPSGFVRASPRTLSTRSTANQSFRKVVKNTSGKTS
inactive: [1] -0.017 | [2] -0.006 | [3] -0.03 | [4] 0.007 | [5] -0.028 | [6] 0.034 | [7] -0.006 | [8] 0.01 | [9] -0.037 | [10] 0.062 | [12] 0.054 | [13] -0.09 | [14] -0.029 | [15] -0.002 | [16] 0.029 | [17] 0.068 | [19] -0.054

RPP25L (UniProt Q8N5L8)
Sequence of UniProt Q8N5L8 (Q8N5L8 whole entry, looked up): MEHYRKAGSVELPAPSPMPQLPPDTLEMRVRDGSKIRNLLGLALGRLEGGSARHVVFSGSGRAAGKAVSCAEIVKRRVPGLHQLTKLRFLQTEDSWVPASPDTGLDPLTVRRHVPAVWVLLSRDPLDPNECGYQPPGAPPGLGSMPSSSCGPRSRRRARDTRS
inactive: [1] 0.143 | [2] -0.04 | [3] 0.044 | [4] -0.087 | [5] 0.09 | [6] -0.031 | [7] -0.058 | [8] 0.004 | [9] 0.044 | [10] -0.004 | [11] 0.003 | [12] -0.052 | [13] -0.012 | [14] -0.032 | [15] -0.001 | [16] -0.014 | [17] -0.08 | [18] 0.073 | [19] 0.183 | [20] -0.075

RAB3D (UniProt O95716)
Sequence of UniProt O95716 (O95716 whole entry, looked up): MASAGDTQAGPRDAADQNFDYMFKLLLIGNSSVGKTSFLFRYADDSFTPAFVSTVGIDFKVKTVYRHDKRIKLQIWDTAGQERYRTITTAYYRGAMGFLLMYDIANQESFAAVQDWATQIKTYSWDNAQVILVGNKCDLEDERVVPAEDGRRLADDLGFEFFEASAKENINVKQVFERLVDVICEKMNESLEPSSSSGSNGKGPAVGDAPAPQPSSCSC
inactive: [1] -0.142 | [2] -0.052 | [3] 0.01 | [4] 0.066 | [5] 0.221 | [6] -0.116 | [7] 0.075 | [8] -0.201 | [9] 0.065 | [10] 0.285 | [12] 0.113 | [13] 0.032 | [14] -0.007 | [16] -0.126 | [17] 0.055 | [18] 0.027 | [20] 0.051

RDH11 (UniProt Q8TC12)
Sequence of UniProt Q8TC12 (Q8TC12 whole entry, looked up): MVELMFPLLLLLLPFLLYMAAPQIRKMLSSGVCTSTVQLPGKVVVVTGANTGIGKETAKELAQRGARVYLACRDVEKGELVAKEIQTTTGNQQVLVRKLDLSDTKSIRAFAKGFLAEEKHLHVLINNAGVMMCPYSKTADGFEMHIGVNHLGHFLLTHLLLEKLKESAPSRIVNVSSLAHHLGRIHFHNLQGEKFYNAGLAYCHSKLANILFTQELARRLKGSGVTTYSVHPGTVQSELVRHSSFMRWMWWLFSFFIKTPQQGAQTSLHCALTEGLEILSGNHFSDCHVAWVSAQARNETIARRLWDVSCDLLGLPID
inactive: [1] -0.119 | [2] -0.048 | [3] 0.099 | [4] -0.112 | [5] -0.079 | [6] -0.03 | [7] 0.015 | [8] -0.022 | [9] 0.059 | [10] -0.033 | [11] -0.118 | [12] 0.061 | [13] -0.049 | [14] -0.165 | [15] 0.055 | [16] 0.05 | [17] 0.092 | [18] 0.061 | [19] -0.087 | [20] -0.041

RPS20 isoform 2 (UniProt P60866)
inactive: [1] 0.178 | [2] -0.005 | [3] -0.006 | [4] 0.223 | [5] 0.05 | [6] -0.071 | [7] -0.078 | [8] -0.008 | [9] 0.094 | [10] -0.059 | [11] -0.012 | [12] 0.056 | [13] 0.151 | [14] 0.037 | [15] -0.029 | [16] 0.012 | [17] -0.091 | [18] -0.006 | [19] 0.072 | [20] -0.1

SGPL1 (UniProt O95470)
inactive: [1] 0.009 | [2] -0.013 | [3] 0.024 | [4] -0.017 | [5] 0.016 | [6] -0.029 | [7] -0.005 | [8] -0.071 | [9] 0.151 | [10] 0.034 | [11] -0.01 | [12] 0.004 | [13] -0.005 | [14] 0.144 | [15] 0 | [16] -0.014 | [17] 0.009 | [18] -0.034 | [19] 0.064 | [20] -0.134

SF3B5 (UniProt Q9BWJ5)
Sequence of UniProt Q9BWJ5 (Q9BWJ5 whole entry, looked up): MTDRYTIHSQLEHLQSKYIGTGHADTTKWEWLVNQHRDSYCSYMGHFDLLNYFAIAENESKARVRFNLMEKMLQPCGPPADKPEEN
inactive: [1] -0.115 | [2] -0.056 | [3] 0.029 | [4] 0.008 | [5] -0.189 | [6] -0.064 | [9] -0.018 | [10] -0.043 | [11] 0.081 | [12] 0.043 | [13] -0.034 | [14] 0.038 | [15] 0.116 | [16] -0.004 | [17] -0.016 | [18] 0.016 | [19] -0.127 | [20] 0
